{"source": "PubChem BioAssay (NCATS)", "note": "Records with an inconclusive call do not appear. Values without a mark were called inactive. The source made the active and inactive calls. Calls come from the whole dose curve; as a rule, active = well fitted cell-killing curve with a large enough effect; inconclusive = small, poorly fitted or top-dose-only effect; inactive = flat fitted curve, though single readings scatter. Numbered stars: 1 amine (or outer) side, 2 acyl side, 3 side chain; on linkers, the order of the positions; unused ones are H or OH. Bridge positions count the residues as written; N and C are the ends. Square brackets hold non-standard residues; d marks the D form. Peptide text beside a SMILES is read from it. I, II: the chains in the order shown. Actinocin(9to1) = Cc1c2oc3c(C)ccc(C(=O)[*:1])c3nc-2c(C(=O)[*:2])c(N)c1=O; NMeV = CN[C@H](C(=O)O)C(C)C; Sar = CNCC(=O)O"}
{"assay": "qHTS of pediatric cancer cell lines to identify multiple opportunities for drug repurposing: Confirmatory screen for SK-N-SH cells (AID 1347129);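 note: cells exposed to compound for 48 h before viability read; nearly all actives have a fitted effect of over 60% in size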; note: potency is the fitted concentration of half-maximal effect;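 for activity change, negative = cytotoxic: plate controls were DMSO for no effect and bortezomib control for full effect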", "conditions": "SK-N-SH neuroblastoma cell viability; series mostly up to 46.1 µM; activity change, negative = cytotoxic: at the top concentration", "text": "Drug repurposing or repositioning has been offered as a strategy for drug development in oncology programs. This approach has special potential for childhood cancers and other rare or orphan diseases, where the expected return on new drug development has been a disincentive to pharmaceuticals.\nIn this project we exploit the poly-pharmacology of drugs to discover new indications via phenotypic screening of a panel of 19 well-characterized cell lines derived from solid tumors seen in children and adolescents. The goal is to identify approved drugs with previously unrecognized anticancer properties that has the potential to reveal new mechanisms and biological processes involved in carcinogenesis or drug resistance. We employed a titration-based paradigm (quantitative high-throughput screening or qHTS), where all compounds were tested at multiple concentrations for their effect on cell viability. Concentration-response curves (CRCs) were derived directly from the primary screen, and both potency and efficacy values were used to identify compounds with robust bioactivity profiles. We screened the NIH Chemical Genomics Center (NCGC) Pharmaceutical Collection (NPC) and Mechanism Interrogation Plate (MIPE) small molecule collections of approved and investigational compounds against these cell lines; and measured metabolically active cells after 48 hours of compound treatment as a proxy for cell viability.\nAssay Submitter: Nathalia J. Martinez, National Center for Advancing Translational Sciences, National Institutes of Health, Rockville, MD, USA; email: natalia.martinez@nih.gov\n[1] Shen, M et al. Quantitative high-throughput phenotypic screening of pediatric cancer cell lines identifies multiple opportunities for drug repurposing. Oncotarget 2017 Dec 19;9(4):4758-4772. PMID 29435139.\nThe cells were obtained from University of North Carolina (UNC), Pediatric Preclinical Testing Program (PPT), and Coriell Institute (CI).\nqHTS cell viability assay:\nCells were assayed in growth media at a density of 500-1,000 cells/well. Five microliters of cells were dispensed into 1,536-well, white, solid-bottom, TC-treated plates (Greiner Bio One) using a multidrop dispenser and incubated at 37 degrees C, 5% CO2, under a humidified atmosphere for 5 hours. Twenty-three nanoliters of compounds and controls (neutral control DMSO or positive control bortezomib at final concentration of 2.3 µM) were subsequently transferred by Kalypsys pintool. For primary screens, the MIPE collection was tested at 11-point dilutions (final concentrations range from 0.78 nM to 46 µM) and the NPC collection at 8-point dilutions (final concentrations range from 0.59 nM to 46 µM). Compounds tested in follow-up screens were assayed at 11-point dilutions. Cells were incubated for 48 hours, followed by addition of 3 µL of CellTiter-Glo (Promega). After a 15 min incubation at room temperature, samples were analyzed for luminescence intensity using a ViewLux High-throughput CCD imager equipped with clear filters.", "units": {"activity change, negative = cytotoxic": "%"}}
{"smiles": "C[C@]12C=CC(=O)C=C1[C@@H](F)C[C@@H]1[C@@H]2[C@@H](O)C[C@@]2(C)[C@H]1CC[C@]2(O)C(=O)CO", "activity change, negative = cytotoxic": -1.49}
{"smiles": "CC(=O)Oc1ccc(C(c2ccc(OC(C)=O)cc2)c2ccccn2)cc1", "activity change, negative = cytotoxic": -0.247}
{"smiles": "CC(C)(C(=O)c1cccnc1)c1cccnc1", "activity change, negative = cytotoxic": 3.01}
{"smiles": "NC(CO)(CO)CO", "activity change, negative = cytotoxic": 5.25}
{"smiles": "NC(=O)CC[C@@H]1NC(=O)[C@H](Cc2ccccc2)NC(=O)[C@H](Cc2ccc(O)cc2)NC(=O)CCSSC[C@@H](C(=O)N2CCC[C@H]2C(=O)N[C@@H](CCCN=C(N)N)C(=O)NCC(N)=O)NC(=O)[C@H](CC(N)=O)NC1=O", "activity change, negative = cytotoxic": -10.7}
{"smiles": "CC(=O)OCC(=O)[C@@]1(OC(C)=O)[C@@H](C)C[C@H]2[C@@H]3C[C@H](F)C4=CC(=O)C=C[C@]4(C)[C@@]3(F)[C@@H](O)C[C@@]21C", "activity change, negative = cytotoxic": 5.18}
{"smiles": "COc1cccc2c1C(=O)c1c(O)c3c(c(O)c1C2=O)C[C@@](O)(C(=O)CO)C[C@@H]3O[C@H]1C[C@H](N)[C@H](O)[C@H](C)O1", "Potency": "1.32 µM (active)"}
{"smiles": "CC(=O)OCC(=O)[C@@]1(O)CC[C@H]2[C@@H]3CCC4=CC(=O)C=C[C@]4(C)[C@H]3[C@@H](O)C[C@@]21C", "activity change, negative = cytotoxic": 1.54}
{"smiles": "CC(=O)[C@H]1CC[C@H]2[C@@H]3C[C@H](C)C4=CC(=O)CC[C@]4(C)[C@H]3[C@@H](O)C[C@]12C", "activity change, negative = cytotoxic": -14.3}
{"smiles": "CCCCC(CC)CN=C(N)NC(N)=NCCCCCCN=C(N)NC(N)=NCC(CC)CCCC", "note": "(stereo unspecified)", "Potency": "11.8 µM (active)"}
{"smiles": "C[C@@H]1C[C@H]2[C@@H]3CCC4=CC(=O)C=C[C@]4(C)[C@@]3(F)[C@@H](O)C[C@]2(C)[C@H]1C(=O)CO", "activity change, negative = cytotoxic": 10.5}
{"smiles": "C[C@@H]1C[C@H]2[C@@H]3C[C@H](F)C4=CC(=O)C(Cl)=C[C@]4(C)[C@@]3(F)[C@@H](O)C[C@]2(C)[C@@]1(O)C(=O)CO", "activity change, negative = cytotoxic": 7.2}
{"smiles": "C=C1C[C@H]2[C@@H]3C=C(C)C4=CC(=O)CC[C@]4(C)[C@H]3CC[C@]2(C)[C@@]1(OC(C)=O)C(C)=O", "activity change, negative = cytotoxic": 1.07}
{"smiles": "CCOc1ccc2nc3cc(N)ccc3c(N)c2c1", "Potency": "14.8 µM (active)"}
{"smiles": "COCc1c(C(C)C)nc(C(C)C)c(/C=C/[C@@H](O)C[C@@H](O)CC(=O)O)c1-c1ccc(F)cc1", "Potency": "0.418 µM (active)"}
{"smiles": "C[n+]1c2cc(N)ccc2cc2ccc(N)cc21", "note": "(tested in a mixture with another compound)", "Potency": "8.33 µM (active)"}
{"smiles": "CC(=O)OCC(=O)[C@@]1(O)[C@H](C)C[C@H]2[C@@H]3CCC4=CC(=O)C=C[C@]4(C)[C@@]3(F)[C@@H](O)C[C@@]21C", "activity change, negative = cytotoxic": -6.61}
{"smiles": "CC1(C)O[C@@H]2C[C@H]3[C@@H]4C[C@H](F)C5=CC(=O)CC[C@]5(C)[C@H]4[C@@H](O)C[C@]3(C)[C@]2(C(=O)CO)O1", "activity change, negative = cytotoxic": 11.4}
{"smiles": "COc1c(C)c2c(c(O)c1C/C=C(\\C)CCC(=O)O)C(=O)OC2", "Potency": "18.7 µM (active)"}
{"smiles": "Oc1ccc(O)cc1", "activity change, negative = cytotoxic": -19.4}
{"smiles": "CCCCCCC[N+](CC)(CC)CCCCc1ccc(Cl)cc1", "Potency": "20.9 µM (active)"}
{"smiles": "C[C@]12CCC(=O)C=C1CC[C@H]1[C@@H]3CC[C@](O)(C(=O)CO)[C@@]3(C)C[C@H](O)[C@@]12F", "activity change, negative = cytotoxic": 2.8}
{"smiles": "C[C@H]1C[C@H]2[C@@H]3CCC4=CC(=O)C=C[C@]4(C)[C@@]3(Cl)[C@@H](O)C[C@]2(C)[C@@]1(O)C(=O)CO", "activity change, negative = cytotoxic": 5.35}
{"smiles": "CN(C)C(=S)SC(=S)N(C)C", "activity change, negative = cytotoxic": -0.459}
{"smiles": "CC(=O)OCC(=O)[C@@]12OC(C)(C)O[C@@H]1C[C@H]1[C@@H]3C[C@H](F)C4=CC(=O)C=C[C@]4(C)[C@@]3(F)[C@@H](O)C[C@@]12C", "activity change, negative = cytotoxic": -2.4}
{"smiles": "C[C@]12C=CC(=O)C=C1CC[C@@H]1[C@@H]2[C@@H](O)C[C@@]2(C)[C@H]1CC[C@]2(O)C(=O)CO", "activity change, negative = cytotoxic": 6.26}
{"smiles": "CCC(C(=O)OCCN(CC)CC)c1ccccc1", "note": "(stereo unspecified)", "activity change, negative = cytotoxic": -0.665}
{"smiles": "CCCCC(=O)O[C@]1(C(=O)CO)CC[C@H]2[C@@H]3CCC4=CC(=O)CC[C@]4(C)[C@H]3[C@@H](O)C[C@@]21C", "activity change, negative = cytotoxic": 6.97}
{"smiles": "COc1cc(C=C2CCC/C(=C\\c3ccc(O)c(OC)c3)C2=O)ccc1O", "Potency": "18.7 µM (active)"}
{"smiles": "Cc1c2oc3c(C)ccc(C(=O)N[C@@H]4C(=O)N[C@H](C(C)C)C(=O)N5CCC[C@H]5C(=O)N(C)CC(=O)N(C)[C@@H](C(C)C)C(=O)O[C@@H]4C)c3nc-2c(C(=O)N[C@@H]2C(=O)N[C@H](C(C)C)C(=O)N3CCC[C@H]3C(=O)N(C)CC(=O)N(C)[C@@H](C(C)C)C(=O)O[C@@H]2C)c(N)c1=O", "note": "(I: T[dV]P[Sar][NMeV] / II: T[dV]P[Sar][NMeV]; ester I:1-I:C, II:1-II:C; linker I:N-II:N via Actinocin(9to1))", "Potency": "0.0118 µM (active)"}
{"smiles": "CN(C)/N=N/c1nc[nH]c1C(N)=O", "activity change, negative = cytotoxic": 9.25}
